# PubChem BioAssay AID651871 (Sanford-Burnham Center for Chemical Genomics, 2012)
# Test system: HL-1
# Assay: protection of cardiomyocytes from stress damage, SAR follow-up, cell-based, panel, H9c2 and HL-1, ATP luminescence, set 2 (AID 651871);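 further: cells exposed to stressor for 2 h before ATP readout; reference of the scale not given here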
# Details: H9c2/HL-1 cardiomyocytes, 2-deoxyglucose stress, with 2-deoxyglucose, run 3, at 19.8 µM (top of the series)
compound,measurement,value
COc1ccc2c(c1OC)C(=O)N1c3ccccc3C(=O)N(Cc3cccc(Cl)c3Cl)C21 (stereo unspecified),activity (protection/inhibition),22.5%
